Records with an inconclusive call do not appear. Entries that show only a call come without a potency. Active and inactive are the calls of the source. Calls follow the shape of the dose curve; as a rule, active = well fitted curve in the direction sought with a large enough effect; inconclusive = small, poorly fitted or top-dose-only effect, or another doubt; inactive = no such curve, though single readings can be large; an effect the other way counts as inactive or inconclusive.

In one experiment the target is Tyrosine-protein kinase Yes (Homo sapiens) (UniProt P07947). Put plainly: qHTS for small molecule inhibitors of Yes1 kinase: Primary Screen (AID 686947). Also: nearly all actives have a fitted effect of over 60% in size. Also: potency is read from the fitted curve at half-maximal effect. As to conditions: Yes1 kinase biochemical qHTS inhibition; series mostly up to 76.9 µM. In outline: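 Yes1 (4 nM) preincubated 20 min with compound, then 60 min room-temperature reaction with 0.1 mM ATP and 0.3 mg/mL poly(E4Y) in pH 7.5 Tris, 10 mM MgCl2. ADP measured by ADP-Glo luminescence, normalised to enzyme/no-enzyme controls.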
Tyrosine-protein kinase Yes (Homo sapiens), sequence (P07947 whole entry, looked up): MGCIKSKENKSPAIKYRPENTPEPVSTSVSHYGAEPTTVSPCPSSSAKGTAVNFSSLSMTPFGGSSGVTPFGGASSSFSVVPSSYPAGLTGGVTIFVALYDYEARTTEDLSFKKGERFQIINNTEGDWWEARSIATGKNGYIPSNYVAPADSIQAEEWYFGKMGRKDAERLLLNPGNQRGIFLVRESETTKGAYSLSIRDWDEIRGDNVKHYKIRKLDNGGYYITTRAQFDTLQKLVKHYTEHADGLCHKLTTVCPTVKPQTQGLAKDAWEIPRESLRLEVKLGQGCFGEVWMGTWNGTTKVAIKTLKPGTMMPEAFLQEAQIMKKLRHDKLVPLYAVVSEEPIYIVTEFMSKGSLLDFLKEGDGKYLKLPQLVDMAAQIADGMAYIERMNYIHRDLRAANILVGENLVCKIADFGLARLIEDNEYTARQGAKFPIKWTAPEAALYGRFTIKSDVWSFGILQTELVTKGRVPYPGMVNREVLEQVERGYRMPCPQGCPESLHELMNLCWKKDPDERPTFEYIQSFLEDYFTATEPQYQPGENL
(In qHTS, concentration-response curves come from the screen itself.)
For the compound `O=c1cc(CN2CCOCC2)occ1OCCCCCSc1ccnc2cc(C(F)(F)F)ccc12`, the Potency entry is “inactive”.

On to `CC(C)(C)c1cc(C(=O)O)c(NC(=O)Nc2ccc3[nH]ncc3c2)s1`, for which the Potency entry was “inactive”.

With `Cc1nc(N)sc1-c1ccnc(Nc2ccc(N3CCOCC3)cc2)n1`, the Potency was 0.308 µM (active).

Regarding `CC(C)C(=O)Nc1ncc(-c2cc(C(F)F)nn2-c2c(Cl)cccc2Cl)s1`, the Potency is 27.4 µM (active).

As for `O=C(O)c1ccc(-c2cc3cccnc3c(-c3ccc4nonc4c3)n2)cc1`, the Potency entry is “inactive”.

For the compound `O=C(Nc1ccccc1-c1cn2c(CN3CCNCC3)csc2n1)c1cnc2ccccc2n1`, the Potency entry was “inactive”.

Consider `O=C(Nc1cc(Cl)cc2c1[nH]c1cnccc12)c1cccnc1`, for which the Potency entry is “inactive”.

Take `CC(C)(C(=O)NCC(F)(F)C(F)(F)F)C(=O)N[C@@H]1C(=O)Nc2ccccc2-c2ccccc21`: the Potency result is “inactive”.

Take `CCOC(CN1C(=O)[C@](CC(=O)Nc2ccc(C)cc2)(NC(=O)Nc2ccc(C)cc2)c2ccccc21)OCC`: the Potency result is “inactive”.

For `O=C(O)CCC1CCC(c2cc(F)ccc2F)(S(=O)(=O)c2ccc(Cl)cc2)CC1` (stereo unspecified), the Potency entry was “inactive”.

Take `COc1cccc2c1CCCC2CCCN1CCN(C2CCCCC2)CC1` (stereo unspecified): the Potency result was “inactive”.

With `Cn1cc(C=C2C(=O)Nc3cccnc32)c2ccccc21`, the Potency is 0.519 µM (active).

Consider `CCOc1ccc(Nc2nc(-c3c(C)nc4ccccn34)cs2)cc1`, for which the Potency entry was “inactive”.

For `CC(C)(C)COc1ccc(-n2cc(C(=O)O)cn2)cc1C#N`, the Potency result was “inactive”.

Consider `COc1cc2ncnc(-n3nc(-c4ccccn4)nc3N)c2cc1OC`, for which the Potency is 2.74 µM (active).

`O=C(N[C@@H](c1ccccc1)[C@@H]1CCCCN1)c1cccc(C(F)(F)F)c1Cl`: the Potency result was “inactive”.

On to `O=C1C(Cl)=C(NCCN2CCOCC2)C(=O)c2ncccc21`, for which the Potency is 6.88 µM (active).

Consider `OC[C@H]1O[C@@H](n2cnc3c2NC=NC[C@@H]3O)C[C@H]1O`, for which the Potency is 21.8 µM (active).

Regarding `CO[C@H]1C=CC=C(C)C(=O)NC2=CC(=O)C(NCCN(C)C)=C(C[C@@H](C)C[C@H](OC)[C@@H](O)[C@@H](C)C=C(C)[C@@H]1OC(N)=O)C2=O`, the Potency entry was “inactive”.

Tested on in another experiment: not listed separately
Put plainly: qHTS for small molecule inhibitors of Yes1 kinase: Counter Assay (AID 686950).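 Also: no kinase present so only ADP-Glo detection of a fixed ADP amount is tested; luminescence from ADP-Glo reporting ADP in a fixed ATP and ADP mixture.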 The note with it: series mostly up to 76.9 µM. An outline of the steps:
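Luminescence read-out from ADP-Glo quantifies a fixed ADP amount (0.02 mM ADP with 0.08 mM ATP) after 60 min at room temperature; signal is normalized between DMSO wells with ATP/ADP and with 0.1 mM ATP alone.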
Consider `O=c1cc(CN2CCOCC2)occ1OCCCCCSc1ccnc2cc(C(F)(F)F)ccc12`, for which the call was inactive.

Regarding `CC(C)(C)c1cc(C(=O)O)c(NC(=O)Nc2ccc3[nH]ncc3c2)s1`, the compound was called inactive.

As for `Cc1nc(N)sc1-c1ccnc(Nc2ccc(N3CCOCC3)cc2)n1`, the compound was called inactive.

Consider `CC(C)C(=O)Nc1ncc(-c2cc(C(F)F)nn2-c2c(Cl)cccc2Cl)s1`, for which the call was inactive.

For the compound `O=C(O)c1ccc(-c2cc3cccnc3c(-c3ccc4nonc4c3)n2)cc1`, the compound was called inactive.

As to `O=C(Nc1ccccc1-c1cn2c(CN3CCNCC3)csc2n1)c1cnc2ccccc2n1`, the outcome was inactive.

Turning to `O=C(Nc1cc(Cl)cc2c1[nH]c1cnccc12)c1cccnc1`, the call was inactive.

With `N#Cc1ccc(NC(=O)Nc2ccccc2Br)c2n[nH]nc12`, the outcome was inactive.

Regarding `CC(C)(C(=O)NCC(F)(F)C(F)(F)F)C(=O)N[C@@H]1C(=O)Nc2ccccc2-c2ccccc21`, the compound was classed as inactive.

With `CC(=O)Nc1ccc([C@H](C)C(=O)Nc2ncc(C(C)C)s2)cc1`, the outcome was inactive.

As for `CO[C@@H](C(=O)N1Cc2[nH]nc(NC(=O)c3ccc(N4CCN(C)CC4)cc3)c2C1)c1ccccc1`, the outcome was inactive.

As to `NC(CO)(CO)CCc1ccc(Sc2cccc(OCc3ccccc3)c2)cc1Cl`, the compound was called inactive.

For the compound `CCOC(CN1C(=O)[C@](CC(=O)Nc2ccc(C)cc2)(NC(=O)Nc2ccc(C)cc2)c2ccccc21)OCC`, the compound was called inactive.

Take `O=C(O)CCC1CCC(c2cc(F)ccc2F)(S(=O)(=O)c2ccc(Cl)cc2)CC1` (stereo unspecified): the result was inactive.

Regarding `COc1cccc2c1CCCC2CCCN1CCN(C2CCCCC2)CC1` (stereo unspecified), the outcome was inactive.

Regarding `COc1cc(Nc2ncc(F)c(Nc3ccc4c(n3)NC(=O)C(C)(C)O4)n2)cc(OC)c1OC`, the result was inactive.

For `Cn1cc(C=C2C(=O)Nc3cccnc32)c2ccccc21`, the compound was classed as inactive.

Take `CCOc1ccc(Nc2nc(-c3c(C)nc4ccccn34)cs2)cc1`: the compound was called inactive.

On to `CC(C)(C)COc1ccc(-n2cc(C(=O)O)cn2)cc1C#N`, for which the call was inactive.

As to `COc1cc2ncnc(-n3nc(-c4ccccn4)nc3N)c2cc1OC`, the call was inactive.

As to `O=C(N[C@@H](c1ccccc1)[C@@H]1CCCCN1)c1cccc(C(F)(F)F)c1Cl`, the compound was classed as inactive.

In the case of `CN1CCN(CCOc2cc(OC3CCOCC3)c3c(Nc4c(Cl)ccc5c4OCO5)ncnc3c2)CC1`, the result was inactive.

As to `O=C1C(Cl)=C(NCCN2CCOCC2)C(=O)c2ncccc21`, the call was inactive.

Regarding `COc1cc(N2CCC(N3CCN(C)CC3)CC2)ccc1Nc1ncc(Cl)c(Nc2ccccc2S(=O)(=O)C(C)C)n1`, the result was inactive.

Take `OC[C@H]1O[C@@H](n2cnc3c2NC=NC[C@@H]3O)C[C@H]1O`: the compound was called inactive.

Turning to `COc1ncc(-c2ccc3nccc(-c4ccnnc4)c3c2)cc1NS(=O)(=O)c1ccc(F)cc1F`, the call was inactive.

As for `CO[C@H]1C=CC=C(C)C(=O)NC2=CC(=O)C(NCCN(C)C)=C(C[C@@H](C)C[C@H](OC)[C@@H](O)[C@@H](C)C=C(C)[C@@H]1OC(N)=O)C2=O`, the compound was classed as inactive.

For the origin of these results see PubChem BioAssay (NCATS).
